Data from the supplement of paper PMC11732987, “Enantioselective OTUD7B fragment discovery through chemoproteomics screening and high-throughput optimisation” (Communications Chemistry, 2025).

Assays:
Experiment in all cases: log2 ratio of Biotin-Ahx-Ub-VS probe labelling (fragment/DMSO); higher = less target engagement (more negative = stronger competition), active = hit call of the paper (q ≤ 0.05, log2 ratio ≤ -1)
Settings in all cases: compound concentration: 200 uM; treatment time: 3 h
USP19 = molecular target: T1, USP19 (UniProt O94966)
T1 sequence (whole entry): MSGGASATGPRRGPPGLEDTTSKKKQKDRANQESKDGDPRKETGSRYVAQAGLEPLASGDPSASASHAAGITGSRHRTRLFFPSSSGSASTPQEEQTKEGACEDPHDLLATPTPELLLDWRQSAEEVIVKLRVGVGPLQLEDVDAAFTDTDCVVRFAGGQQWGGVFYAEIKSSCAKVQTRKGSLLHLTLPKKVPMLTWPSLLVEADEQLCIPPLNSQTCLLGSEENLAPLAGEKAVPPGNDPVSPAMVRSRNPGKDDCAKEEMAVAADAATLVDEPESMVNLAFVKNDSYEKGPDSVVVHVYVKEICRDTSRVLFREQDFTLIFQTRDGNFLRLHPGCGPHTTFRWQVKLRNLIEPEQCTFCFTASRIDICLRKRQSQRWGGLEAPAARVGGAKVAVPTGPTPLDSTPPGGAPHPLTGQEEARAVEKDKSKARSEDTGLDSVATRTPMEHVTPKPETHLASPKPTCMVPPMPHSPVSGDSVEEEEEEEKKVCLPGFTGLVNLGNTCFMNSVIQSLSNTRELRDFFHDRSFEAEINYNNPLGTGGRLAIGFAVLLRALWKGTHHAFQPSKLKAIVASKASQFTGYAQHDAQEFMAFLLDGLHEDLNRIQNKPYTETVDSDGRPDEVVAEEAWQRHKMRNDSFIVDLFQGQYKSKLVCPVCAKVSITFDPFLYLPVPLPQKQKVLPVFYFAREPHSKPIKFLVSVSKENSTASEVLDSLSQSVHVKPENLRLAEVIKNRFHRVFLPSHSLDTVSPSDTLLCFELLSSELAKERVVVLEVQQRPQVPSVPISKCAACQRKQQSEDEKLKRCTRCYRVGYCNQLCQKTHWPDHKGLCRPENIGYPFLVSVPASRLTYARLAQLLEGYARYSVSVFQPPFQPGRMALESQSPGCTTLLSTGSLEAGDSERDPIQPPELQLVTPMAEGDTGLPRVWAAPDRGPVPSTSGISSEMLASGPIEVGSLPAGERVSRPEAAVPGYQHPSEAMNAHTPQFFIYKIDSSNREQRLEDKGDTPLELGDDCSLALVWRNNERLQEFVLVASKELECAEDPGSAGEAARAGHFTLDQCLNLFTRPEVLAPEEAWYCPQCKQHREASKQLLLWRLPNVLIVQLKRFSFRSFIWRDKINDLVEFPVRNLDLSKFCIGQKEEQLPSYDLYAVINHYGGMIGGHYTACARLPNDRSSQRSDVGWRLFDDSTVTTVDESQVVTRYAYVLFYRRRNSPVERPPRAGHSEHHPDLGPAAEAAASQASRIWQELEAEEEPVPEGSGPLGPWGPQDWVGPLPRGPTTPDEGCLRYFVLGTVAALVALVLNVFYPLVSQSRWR
Summary of the method: (§1)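 The table lists average log2 ratios of fragment over vehicle, from an unpaired t-test on global-median-normalised Spectronaut label-free quantities. Proteins with ≥2 unique peptides were used. Samples were HEK293T lysate (495 µg) treated in triplicate with fragment at 200 µM or vehicle for 3 h, then with Biotin-Ahx-Ub-VS (0.5 µM final) for 1 h, with labelled DUBs NeutrAvidin-enriched and run by diaPASEF LC-MS/MS.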

USP22 = molecular target: T2, USP22 (UniProt Q9UPT9)
T2 sequence (whole entry): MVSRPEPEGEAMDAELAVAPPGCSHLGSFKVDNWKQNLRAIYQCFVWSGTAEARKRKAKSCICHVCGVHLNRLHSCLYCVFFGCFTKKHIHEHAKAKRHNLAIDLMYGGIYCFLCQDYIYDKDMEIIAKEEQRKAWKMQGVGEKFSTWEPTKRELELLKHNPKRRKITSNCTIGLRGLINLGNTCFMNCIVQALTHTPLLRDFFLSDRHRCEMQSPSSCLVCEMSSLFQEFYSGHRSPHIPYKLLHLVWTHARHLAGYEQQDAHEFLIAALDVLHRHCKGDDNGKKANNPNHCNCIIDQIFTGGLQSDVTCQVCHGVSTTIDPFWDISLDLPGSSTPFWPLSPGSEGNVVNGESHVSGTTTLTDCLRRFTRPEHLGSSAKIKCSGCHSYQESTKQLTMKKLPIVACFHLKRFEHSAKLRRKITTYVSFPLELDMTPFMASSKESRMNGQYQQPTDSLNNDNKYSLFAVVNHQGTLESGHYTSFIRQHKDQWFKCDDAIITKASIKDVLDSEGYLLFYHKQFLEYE
Summary of the method: as §1

USP24 = USP24 (UniProt Q9UPU5)
Summary of the method: as §1

USP25 = molecular target: T3, USP25 (UniProt Q9UHP3)
T3 sequence (whole entry): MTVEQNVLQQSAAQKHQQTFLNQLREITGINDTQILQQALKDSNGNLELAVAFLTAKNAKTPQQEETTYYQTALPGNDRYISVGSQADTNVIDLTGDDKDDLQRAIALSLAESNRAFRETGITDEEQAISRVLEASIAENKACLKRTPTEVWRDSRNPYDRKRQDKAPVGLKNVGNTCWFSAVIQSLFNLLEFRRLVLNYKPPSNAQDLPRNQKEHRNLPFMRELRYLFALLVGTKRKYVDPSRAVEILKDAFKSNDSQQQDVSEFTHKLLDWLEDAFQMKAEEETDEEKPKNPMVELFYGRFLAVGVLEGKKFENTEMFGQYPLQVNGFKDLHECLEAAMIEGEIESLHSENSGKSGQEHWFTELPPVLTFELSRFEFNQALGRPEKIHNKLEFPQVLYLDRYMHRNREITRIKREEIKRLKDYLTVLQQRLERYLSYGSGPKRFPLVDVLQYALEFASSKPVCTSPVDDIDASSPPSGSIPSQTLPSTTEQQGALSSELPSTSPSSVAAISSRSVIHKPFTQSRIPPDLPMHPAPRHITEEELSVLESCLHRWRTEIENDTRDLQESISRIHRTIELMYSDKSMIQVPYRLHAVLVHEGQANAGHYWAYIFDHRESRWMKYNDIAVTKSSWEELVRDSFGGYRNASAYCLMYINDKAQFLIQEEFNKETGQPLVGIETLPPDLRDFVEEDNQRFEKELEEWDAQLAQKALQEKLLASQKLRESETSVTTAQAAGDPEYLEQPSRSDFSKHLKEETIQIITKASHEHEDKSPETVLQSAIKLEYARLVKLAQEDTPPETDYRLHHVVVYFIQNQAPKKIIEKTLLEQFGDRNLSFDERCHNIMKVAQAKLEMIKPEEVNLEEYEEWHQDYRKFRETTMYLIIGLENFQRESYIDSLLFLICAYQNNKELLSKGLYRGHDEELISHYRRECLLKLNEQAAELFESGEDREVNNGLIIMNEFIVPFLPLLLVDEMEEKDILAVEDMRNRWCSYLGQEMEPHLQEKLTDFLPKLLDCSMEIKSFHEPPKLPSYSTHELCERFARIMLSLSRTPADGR
Summary of the method: as §1

USP28 = molecular target: T4, USP28 (UniProt Q96RU2)
T4 sequence (whole entry): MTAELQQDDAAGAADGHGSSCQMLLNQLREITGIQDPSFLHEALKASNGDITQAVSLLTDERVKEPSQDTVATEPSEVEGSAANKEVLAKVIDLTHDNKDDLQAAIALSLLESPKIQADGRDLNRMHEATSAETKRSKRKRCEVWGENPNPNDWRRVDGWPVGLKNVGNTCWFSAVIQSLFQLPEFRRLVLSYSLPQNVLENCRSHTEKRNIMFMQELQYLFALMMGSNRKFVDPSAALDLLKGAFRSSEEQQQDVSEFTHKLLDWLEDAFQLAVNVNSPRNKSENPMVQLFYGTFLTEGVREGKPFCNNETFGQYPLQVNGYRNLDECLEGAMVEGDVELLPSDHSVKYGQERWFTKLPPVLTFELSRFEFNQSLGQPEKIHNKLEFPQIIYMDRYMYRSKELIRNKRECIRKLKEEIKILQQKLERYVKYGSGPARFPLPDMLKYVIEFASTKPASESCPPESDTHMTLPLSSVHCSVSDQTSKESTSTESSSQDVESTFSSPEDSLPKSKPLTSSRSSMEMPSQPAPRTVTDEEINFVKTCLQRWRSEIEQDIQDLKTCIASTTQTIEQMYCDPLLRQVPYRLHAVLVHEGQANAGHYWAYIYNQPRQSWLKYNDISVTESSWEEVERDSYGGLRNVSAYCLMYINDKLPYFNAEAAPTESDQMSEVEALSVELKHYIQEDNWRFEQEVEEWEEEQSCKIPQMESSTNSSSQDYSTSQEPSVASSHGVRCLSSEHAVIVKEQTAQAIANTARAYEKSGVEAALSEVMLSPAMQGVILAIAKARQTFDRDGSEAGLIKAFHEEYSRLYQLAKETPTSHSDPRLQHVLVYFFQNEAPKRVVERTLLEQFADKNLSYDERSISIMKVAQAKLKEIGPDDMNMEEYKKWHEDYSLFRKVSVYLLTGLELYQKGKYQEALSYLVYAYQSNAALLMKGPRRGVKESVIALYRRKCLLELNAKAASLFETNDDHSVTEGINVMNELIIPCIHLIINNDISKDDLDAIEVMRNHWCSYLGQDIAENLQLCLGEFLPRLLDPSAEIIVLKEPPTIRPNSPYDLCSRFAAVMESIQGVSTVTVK
Summary of the method: as §1

Measured: log2 ratio of Biotin-Ahx-Ub-VS probe labelling

Chain of USP24 (Q9UPU5 whole entry): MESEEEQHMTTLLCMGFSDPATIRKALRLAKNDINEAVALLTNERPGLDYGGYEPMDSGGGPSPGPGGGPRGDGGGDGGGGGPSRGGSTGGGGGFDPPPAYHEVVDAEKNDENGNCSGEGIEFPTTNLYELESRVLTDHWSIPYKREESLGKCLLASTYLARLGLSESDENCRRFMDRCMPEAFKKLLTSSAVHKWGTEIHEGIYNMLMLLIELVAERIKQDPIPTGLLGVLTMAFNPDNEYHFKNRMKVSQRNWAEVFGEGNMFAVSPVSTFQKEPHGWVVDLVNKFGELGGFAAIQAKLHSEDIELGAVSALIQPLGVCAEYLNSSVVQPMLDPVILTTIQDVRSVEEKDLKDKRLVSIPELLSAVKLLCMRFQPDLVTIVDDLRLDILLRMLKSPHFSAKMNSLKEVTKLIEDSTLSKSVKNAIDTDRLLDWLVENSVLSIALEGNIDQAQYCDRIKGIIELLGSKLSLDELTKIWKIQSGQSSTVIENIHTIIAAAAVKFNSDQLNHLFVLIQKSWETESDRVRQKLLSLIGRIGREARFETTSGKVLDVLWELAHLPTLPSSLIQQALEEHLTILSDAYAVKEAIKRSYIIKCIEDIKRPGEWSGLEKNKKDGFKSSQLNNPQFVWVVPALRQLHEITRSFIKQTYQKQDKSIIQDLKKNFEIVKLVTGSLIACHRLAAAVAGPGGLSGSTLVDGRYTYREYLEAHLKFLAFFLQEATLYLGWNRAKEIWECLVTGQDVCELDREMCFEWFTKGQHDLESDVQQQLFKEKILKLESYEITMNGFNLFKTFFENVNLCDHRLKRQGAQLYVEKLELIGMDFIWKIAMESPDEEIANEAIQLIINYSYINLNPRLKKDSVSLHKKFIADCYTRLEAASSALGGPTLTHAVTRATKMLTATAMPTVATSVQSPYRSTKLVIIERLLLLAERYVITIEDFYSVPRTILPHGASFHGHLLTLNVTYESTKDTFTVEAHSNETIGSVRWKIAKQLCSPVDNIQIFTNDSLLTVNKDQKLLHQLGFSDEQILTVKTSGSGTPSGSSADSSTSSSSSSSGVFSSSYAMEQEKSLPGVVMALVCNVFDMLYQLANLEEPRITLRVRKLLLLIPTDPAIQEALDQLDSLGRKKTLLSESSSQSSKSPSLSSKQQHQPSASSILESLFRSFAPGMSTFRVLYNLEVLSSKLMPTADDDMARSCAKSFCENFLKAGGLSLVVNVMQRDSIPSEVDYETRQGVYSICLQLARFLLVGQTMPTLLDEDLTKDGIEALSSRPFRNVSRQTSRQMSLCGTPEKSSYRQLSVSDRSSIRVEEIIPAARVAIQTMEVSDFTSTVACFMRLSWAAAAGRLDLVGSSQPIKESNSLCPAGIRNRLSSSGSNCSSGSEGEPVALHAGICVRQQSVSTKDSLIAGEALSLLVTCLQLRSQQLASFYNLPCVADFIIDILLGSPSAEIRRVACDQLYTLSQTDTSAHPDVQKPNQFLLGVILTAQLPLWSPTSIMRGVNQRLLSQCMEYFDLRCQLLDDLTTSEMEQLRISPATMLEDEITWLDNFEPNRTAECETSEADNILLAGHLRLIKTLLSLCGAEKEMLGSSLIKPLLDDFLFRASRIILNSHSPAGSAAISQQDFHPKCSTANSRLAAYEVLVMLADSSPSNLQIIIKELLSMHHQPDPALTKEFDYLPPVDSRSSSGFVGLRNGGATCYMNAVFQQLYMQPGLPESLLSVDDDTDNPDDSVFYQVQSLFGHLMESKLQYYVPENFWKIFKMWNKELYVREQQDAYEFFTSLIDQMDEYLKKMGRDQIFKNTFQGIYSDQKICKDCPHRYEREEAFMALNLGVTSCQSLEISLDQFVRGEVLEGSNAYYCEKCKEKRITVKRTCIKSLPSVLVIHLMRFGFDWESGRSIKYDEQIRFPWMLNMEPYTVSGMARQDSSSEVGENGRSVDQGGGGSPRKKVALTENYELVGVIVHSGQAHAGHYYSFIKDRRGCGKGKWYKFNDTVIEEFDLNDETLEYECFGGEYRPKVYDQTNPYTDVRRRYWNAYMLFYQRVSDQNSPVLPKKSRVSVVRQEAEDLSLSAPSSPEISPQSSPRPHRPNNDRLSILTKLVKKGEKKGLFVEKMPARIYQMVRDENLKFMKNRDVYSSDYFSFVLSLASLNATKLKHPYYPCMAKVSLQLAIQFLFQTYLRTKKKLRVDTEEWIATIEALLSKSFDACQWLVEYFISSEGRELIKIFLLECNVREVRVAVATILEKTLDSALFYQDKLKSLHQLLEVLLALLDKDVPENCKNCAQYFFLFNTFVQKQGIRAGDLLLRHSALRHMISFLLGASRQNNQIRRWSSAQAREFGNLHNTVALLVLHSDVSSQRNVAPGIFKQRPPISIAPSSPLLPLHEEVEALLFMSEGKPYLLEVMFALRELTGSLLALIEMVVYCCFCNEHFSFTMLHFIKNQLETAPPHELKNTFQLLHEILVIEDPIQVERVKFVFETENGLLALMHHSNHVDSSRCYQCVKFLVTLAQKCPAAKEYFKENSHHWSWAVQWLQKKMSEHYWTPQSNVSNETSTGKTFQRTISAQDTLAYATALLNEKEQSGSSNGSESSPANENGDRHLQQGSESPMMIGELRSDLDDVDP

O=C(CCl)N1CCCN(C(=O)c2ccc(Cl)cc2)CC1
inactive: USP19 -0.449 | USP22 -0.095 | USP24 -0.433 | USP25 -0.628 | USP28 -0.618
